Experimental data taken from the supplement of paper PMC10941209.

The compounds below were run on HFF (assay: cell viability relative to DMSO control; higher = less cytotoxic). Details: 1 µM; 72 h.
Procedure: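 Single-dose cytotoxicity screen of the MMV Pandemic Response Box at 1 uM on human foreskin fibroblasts (HFF), 72 h at 37 C. Viability measured by MTT (OD 550 nm) and normalised to the DMSO control (% survival).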

Compound	cell viability [%]
O=C1CCC(N2C(=O)c3ccccc3C2=O)C(=O)N1 (configuration not stated)	59
COc1ccc(NS(=O)(=O)c2ccc(Cl)s2)cn1	72.2
COc1cc2c(O)c3c(c(-c4ccc5c(c4)OCO5)c2cc1OC)C(=O)OC3	66.8
CCc1oc2ccccc2c1C(=O)c1ccc(O)cc1	71.1
Cc1cccc(CC(=O)N[C@H]2CCOC2=O)c1	77.2
Cc1[nH]c2ccccc2c1CCNCc1ccc(/C=C/C(=O)NO)cc1	19
Cc1cc(Nc2ccc(F)cc2)nc(SCc2nc3ccccc3[nH]2)n1	66
O=C(c1cc(O)nc2ccccc12)N1CCN(c2ccccc2)CC1	67
CCNC(=O)Nc1cc(-c2ccccc2)c(-c2cncc(C(=O)O)c2)cn1	63.8
Cc1[nH]c2ccccc2c1CC(=O)N[C@@H](Cc1ccccc1)C(=O)N(C)c1ccccc1	69.6
Clc1cc2nc(C3CCNCC3)n(Cc3ccc(CNCCc4c[nH]cn4)cc3)c2cc1Cl	65.3
O=c1ccc2ncc(=O)n3c2n1CC3CN1CCC(NCc2cc3c(cn2)OCCC3)CC1 (configuration not stated)	60
CC(C)(C)c1cc(CCC(=O)N2CCC2)cc(C(C)(C)C)c1O	72.6
COc1ccc(OCc2ccc(COc3c(Cl)cccc3Cl)cc2)c(Cl)c1	60.4
COc1ccc(SCC(=O)N2c3ccccc3Sc3ccccc32)cc1	69.2
Nc1cc(N)c2nc(-c3ccccc3)c(Nc3ccc(F)cc3)nc2c1	80.1
NCc1ccc(S(N)(=O)=O)cc1	61.5
COc1ccc(C)cc1NC(=O)c1ccc(S(=O)(=O)N2CCCCC2)cc1	76.4
FC(F)(F)Oc1ccc(Nc2ccc3cccc(Cl)c3n2)cc1	56.3

Compound	cell viability [%]
COc1ccc2sc3c(c2c1)NC(C)CNC3=O (configuration not stated)	82.1
Cc1cc(C)n2nc(C(=O)NS(=O)(=O)c3c(C)cccc3OC(F)(F)F)nc2n1	72.2
Nc1nc2c(ncn2COC(CO)CO)c(=O)[nH]1	68.6
CCN(CC)CCCC(C)Nc1ccnc2cc(Cl)ccc12 (configuration not stated)	66.4
CCCCCCCCCN1C[C@@H](O)[C@H](O)[C@@H](O)[C@@H]1CO	84.2
CCOc1noc2cc(OCCC3CCN(c4ccc(C)nn4)CC3)ccc12	53
CCc1ccc(C2CC(C(F)(F)F)n3ncc(C(=O)NCc4ccc(OC)cc4)c3N2)cc1 (configuration not stated)	76.2
Cc1c(CN(C)C(=O)/C=C/c2cnc3c(c2)C(C)(C)C(=O)N3)oc2ccccc12	63.6
Cc1cc(C)n(O)c(=O)c1	68.5
Cn1c2ccccc2c(=O)c2c(O)cccc21	65.8
CC(C)(C)NC(=O)[C@@H]1C[C@@H]2CCCC[C@@H]2CN1C[C@@H](O)[C@H](Cc1ccccc1)NC(=O)[C@H](CC(N)=O)NC(=O)c1ccc2ccccc2n1	78.9
NC(=O)c1ccccc1NC(=O)c1ccc(C(=O)Nc2ccccc2C(N)=O)cc1	63.5
O=c1oc2ccc(Br)cc2cc1CSc1ncc[nH]1	74.7
C[Si]1(C)CCN(Cc2cc(-c3ccc(Cl)cc3)n(-c3ccc(Cl)cc3)n2)CC1	82.5
CC#C[C@]1(O)CC[C@H]2[C@@H]3CCC4=CC(=O)CCC4=C3[C@@H](c3ccc(N(C)C)cc3)C[C@@]21C	52
CC(C)n1cnc2c(NCc3ccccc3)nc(NCc3ccccc3)nc21	65.3
NC[C@H]1OB(O)c2c(OCCCO)cccc21	69.9
O=C(NCc1ccccc1Cl)c1cnc2ccccc2n1	71.4
